Screening results deposited in PubChem BioAssay by National Center for Advancing Translational Sciences (NCATS).
KB-V1 MDR tox – KB-V1 MDR subline cytotoxicity | 400,000 tested, 3.4% active | Potency, µM (doses to about 46.1 µM), actives largely listed as cytotoxic | KB-V1 MDR cells viability, CellTiter-Glo, 72 h | AID 1347076; also: nearly all actives have a fitted effect of over 60% in size
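Compound-treated KB-V1 multidrug-resistant cells, 72 h, 37 degrees C; viability by CellTiter-Glo. Fitted qHTS curves give the values.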
HT1080 IDH1KD tx – kills HT-1080 cells with IDH1 knockdown. HT-1080 IDH1 knockdown viability, ATP luminescence, 48 h. Potency, µM (top dose mostly 46.1 µM), most hits filed as cytotoxic. 360,000 tested, 2% active. AID 686971
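% activity derives from luminescence (CellTiter-Glo), normalised to DMSO and no-cell wells. HT-1080-IDH1KD cells, 750/well, had 48 h compound exposure at 37 °C.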
KB-3-1 tox – kills parental KB-3-1 adenocarcinoma cells. KB-3-1 viability, CellTiter-Glo ATP luminescence, 72 h. AID 1347075. Potency, µM (titrated, usually from 46.1 µM), usual class: cytotoxic. 400,000 tested, 1.4% active; also: nearly all actives have a fitted effect of over 60% in size
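Using CellTiter-Glo luminescence, growth of non-resistant KB-3-1 adenocarcinoma cells is assessed 72 h after pin-tool compound addition at 37 °C. Normalized responses across the concentration series yield fitted curves.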
HT1080-NT tox – kills 2HG-producing HT-1080-NT fibrosarcoma cells. HT-1080-NT fibrosarcoma viability, CellTiter-Glo ATP luminescence, 48 h. Potency, µM (titrated, usually from 46.1 µM), most hits filed as cytotoxic. 360,000 tested, 1.6% active. AID 686970;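 also: NT is the 2HG producing partner of a matched IDH1 knockdown line; nearly all actives have a fitted effect of over 55% in size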
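HT-1080-NT; 750 cells/well; 5% FBS RPMI; 48 h compound, 37 degrees C; CellTiter-Glo luminescence; curve fitting and curve-class assignment.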
Of the large screens only hits and unclear results are named; the others gave an inactive call. Only some compounds are listed: those with a hit (about 5.7% of all), similar ones and a draw of the others. Calls follow the shape of the dose curve; as a rule, active = well fitted curve in the direction sought with a large enough effect; inconclusive = small, poorly fitted or top-dose-only effect, or another doubt; inactive = no such curve, though single readings can be large; an effect the other way counts as inactive or inconclusive.

CN(C)S(=O)(=O)N1CCC(CO)(Cc2cccc(C(F)(F)F)c2)CC1	KB-V1 MDR tox inconclusive
CC(C)c1cc(-c2nc(-c3ccccc3)no2)n[nH]1	none (no result: HT1080 IDH1KD tx, HT1080-NT tox)
C=CCNC(=S)Nc1sc2c(c1C(=O)OCC)CC(C(C)C)OC2 (configuration not stated)	KB-V1 MDR tox inconclusive, HT1080 IDH1KD tx 7.9µM, HT1080-NT tox 6.3µM
O=C(NCCCN1CCOCC1)c1ccc2c(=O)n(Cc3ccccc3)c(=S)[nH]c2c1	HT1080 IDH1KD tx 16.4µM, HT1080-NT tox 18.4µM
O=C(Nc1c2c(nn1-c1ccc(Cl)cc1)CS(=O)(=O)C2)c1cccc(F)c1	none (no result: HT1080 IDH1KD tx, HT1080-NT tox)
O=C(NCCc1nc2ccccc2n1Cc1ccc(F)cc1)c1ccco1	KB-V1 MDR tox inconclusive (no result: HT1080 IDH1KD tx, HT1080-NT tox)
Cc1cc(C)n(-c2ccc(C(=O)Nc3sccc3C(N)=O)cc2)n1	KB-V1 MDR tox 29µM, HT1080 IDH1KD tx inconclusive, KB-3-1 tox inconclusive
CC(C)(C)OC(=O)CC[C@@H](C(=O)NCCCCCCCCCCC(=O)N1CCN(C(=O)OC(C)(C)C)CC1)n1cc(CCCCCNC(=O)OC(C)(C)C)nn1	none
CCCCCn1c(=O)[nH]c2cc(C(=O)NCc3ccc(OC)cc3)ccc2c1=O	none (no result: HT1080 IDH1KD tx, HT1080-NT tox)
O=C(CC1C(=O)N(c2ccccc2)C(=O)N1CCC1=CCCCC1)Nc1ccc(F)cc1 (configuration not stated)	none (no result: HT1080 IDH1KD tx, HT1080-NT tox)
CS(=O)(=O)N1CCN(Cc2cc3nc(-c4cccc5[nH]ncc45)nc(N4CCOCC4)c3s2)CC1	KB-V1 MDR tox inconclusive, KB-3-1 tox 5µM (no result: HT1080 IDH1KD tx, HT1080-NT tox)
COC(=O)c1ccccc1NC(=O)Cn1cnc2c(cnn2-c2ccccc2)c1=O	KB-V1 MDR tox 6.5µM
CC1CCCN(C(C(=O)NC2CCCCC2)c2cc3c(cc2[N+](=O)[O-])OCO3)C1 (configuration not stated)	KB-V1 MDR tox 8.2µM, KB-3-1 tox inconclusive
COc1ccc(NC(=O)C2CCCN(S(=O)(=O)c3ccc(F)cc3)C2)cc1 (configuration not stated)	none (no result: HT1080 IDH1KD tx, HT1080-NT tox)
CCOC(=O)c1c(C)n(C)c2ccc(OCC(O)Cn3c(C)nc4ccccc43)cc12 (configuration not stated)	KB-V1 MDR tox 13µM, HT1080 IDH1KD tx inconclusive
O=C(N/N=C/c1ccc2c(c1)OCO2)c1cccs1	HT1080 IDH1KD tx inconclusive, KB-3-1 tox inconclusive, HT1080-NT tox inconclusive
c1c[nH]c(C2CCN(c3ncc(-c4ccc5c(c4)OCCCO5)s3)CC2)n1	none (no result: HT1080 IDH1KD tx, HT1080-NT tox)
Cc1c(O)ccc2c3c(c(=O)oc12)CCC(C)C3 (configuration not stated)	KB-V1 MDR tox inconclusive
O=C(C(=Cc1ccc(F)cc1)c1ccccc1)c1ccc(O)cc1	none
Cc1ccc(C(=O)Nc2ccc(Cc3ccncc3)cc2)cc1[N+](=O)[O-]	KB-V1 MDR tox 5.8µM, KB-3-1 tox inconclusive
Cc1cccc(NC(=S)NC2CCCC2)c1C	none
C=CCn1c(SCC(=O)Nc2cc(C)c(Cl)cc2OC)nnc1-c1ccco1	KB-V1 MDR tox 2.3µM, HT1080 IDH1KD tx inconclusive, HT1080-NT tox inconclusive
N#Cc1c(NC(=O)CSc2nc3ccccc3s2)sc2c1CCCC2	KB-V1 MDR tox 16µM
COc1ccc(C2=NNC(=O)CC2)cc1	KB-V1 MDR tox inconclusive
O=C(Cc1cccs1)NC(c1ccccc1)c1ccccc1	none
CCCc1ccc(OCc2ccc(C(=O)Nc3ccccc3C(=O)OC)o2)cc1	none (no result: HT1080 IDH1KD tx, HT1080-NT tox)
CN1CCN(C(c2ccccn2)c2cc(Cl)c3cccnc3c2O)CC1 (configuration not stated)	HT1080 IDH1KD tx inconclusive
CCc1ccc(C(=O)Cn2ncc(Cl)c(Cl)c2=O)cc1	KB-V1 MDR tox inconclusive, HT1080 IDH1KD tx inconclusive, KB-3-1 tox 7.31µM, HT1080-NT tox 14.6µM
O=C(NC(=S)Nc1ccc(NC(=O)c2cccs2)cc1)c1cc2ccccc2o1	KB-V1 MDR tox inconclusive, HT1080 IDH1KD tx 18µM, HT1080-NT tox 21µM
CCN1CCN(CC2COc3ccccc3O2)CC1 (configuration not stated)	none
CC(SC#N)C(=O)C12CC3CC(CC(C3)C1)C2 (configuration not stated)	HT1080 IDH1KD tx 16µM, KB-3-1 tox 21µM, HT1080-NT tox inconclusive
CCN(CC(=O)Nc1ccc2c(c1)OCCO2)CC(=O)Nc1ccc2c(c1)OCO2	none
Cc1ccc(C)c(N2CCN(C(=O)COc3cc(=O)n(C)c4ccccc34)CC2)c1	none
COc1ccc(N(CC(=O)NCCSC2CCCCC2)S(=O)(=O)c2ccccc2)cc1OC	none (no result: KB-V1 MDR tox, KB-3-1 tox)
O=[N+]([O-])c1cc(/C=N/O)ccc1SCc1ccccc1Cl	KB-V1 MDR tox 20.6µM, HT1080 IDH1KD tx inconclusive, HT1080-NT tox inconclusive
CC(C)(C)c1ccc(CC(=O)N2CCC2(C)C(=O)Nc2cnc3ccccc3c2)cc1 (configuration not stated)	KB-V1 MDR tox 16µM, HT1080 IDH1KD tx inconclusive, KB-3-1 tox inconclusive, HT1080-NT tox inconclusive
CN(C)/C=C/C1=CC(=O)CC(C)(C)C1	HT1080 IDH1KD tx 20.6µM
Cc1ccc(-c2cc(C(F)(F)F)n3nc(C(=O)Nc4sc5c(c4C#N)CCC(C)C5)cc3n2)cc1 (configuration not stated)	KB-3-1 tox inconclusive (no result: HT1080 IDH1KD tx, HT1080-NT tox)
COc1ccc(C(=O)C(CN2CCOCC2)c2ccccc2)cc1 (configuration not stated)	KB-V1 MDR tox inconclusive, HT1080 IDH1KD tx 2µM, KB-3-1 tox inconclusive, HT1080-NT tox 7.08µM
O=C(NCCCN1CCCCC1)c1ccc2c(c1)sc1nc(-c3ccc(F)cc3)cn12	KB-V1 MDR tox 16.4µM (no result: HT1080 IDH1KD tx, HT1080-NT tox)
CC(C)CNC(=S)NNC(=O)c1csc2c1CCC(C)C2 (configuration not stated)	KB-V1 MDR tox 7.3µM, HT1080 IDH1KD tx inconclusive, HT1080-NT tox inconclusive
Cc1cc(NC(=O)c2c(-c3ccccc3Cl)noc2C)no1	KB-V1 MDR tox 13µM
COc1ccc2c3c(cccc13)C(=O)N(O)C2=O	KB-V1 MDR tox inconclusive, HT1080 IDH1KD tx 21µM, KB-3-1 tox inconclusive, HT1080-NT tox inconclusive
COc1cc(C(=O)Nc2ccccc2C(=O)Nc2ccccn2)cc(OC)c1OC	KB-V1 MDR tox 6.5µM, KB-3-1 tox 8.2µM
Cc1cc(N2CCN(c3ccc([N+](=O)[O-])c4cccnc34)CC2)c2ccccc2n1	KB-V1 MDR tox inconclusive, HT1080 IDH1KD tx inconclusive, KB-3-1 tox 16µM, HT1080-NT tox inconclusive
CCCCC(=Nc1ccccc1OC)C1=C(O)CC(c2ccccc2)CC1=O (configuration not stated)	none
CC(C)(C)OC(=O)N1CCC(c2c(C(=O)NC3CCN(Cc4ccccc4)CC3)cnn2-c2ccc(F)cc2F)CC1	none (no result: HT1080 IDH1KD tx, HT1080-NT tox)
CCc1nc(N)nc(N)c1-c1ccc(Cl)c([N+](=O)[O-])c1	HT1080 IDH1KD tx 0.18µM, KB-3-1 tox 0.65µM, HT1080-NT tox inconclusive
O=C(NCC1CC1)c1cc2c(c(-c3cccc(-c4ccccc4F)c3)n1)[C@@H](CCO)N(C(=O)CC1CC1)C2	KB-V1 MDR tox inconclusive, HT1080 IDH1KD tx inconclusive, HT1080-NT tox 20.6µM
CCC(=O)N1N=C(c2ccccc2)CC1c1ccc([N+](=O)[O-])cc1 (configuration not stated)	KB-V1 MDR tox 14.6µM
COc1ccc(C(OCC(O)CN(C)C2CCCCC2)c2ccc(OC)cc2)cc1 (configuration not stated)	KB-V1 MDR tox inconclusive, HT1080 IDH1KD tx inconclusive, HT1080-NT tox inconclusive
CC(=O)Nc1ccc(C(=O)OCC(=O)N(Cc2ccccc2)C(C)(C)C)cc1	KB-V1 MDR tox 15µM
O=C(NC(=S)Nc1ccccc1N1CCCCC1)c1ccco1	KB-V1 MDR tox inconclusive, KB-3-1 tox inconclusive
